Compound activity (PubChem BioAssay)
Gal4-VP16 FLuc: VP16 counterscreen qHTS for inhibitors of ROR gamma transcriptional activity. Drosophila S2 Gal4-VP16 UAS-luciferase, luminescence, 20 h. 3.5% of 310,000 active. Potency, µM (top dose mostly 53.6 µM), without a hit: top-dose activity, negative = inhibition, actives largely listed as inhibitors;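 further: Gal4-VP16 expression switched on by copper sulfate through the metallothionein promoter; potency means the concentration at half of the fitted maximal effect; on the % scale 0 is the no-effect control and ±100 the full control effect; nearly all actives have a fitted effect of over 50% in size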
ELG1 DNA repair: qHTS screen for small molecules that inhibit ELG1-dependent DNA repair in human embryonic kidney (HEK293T) cells expressing luciferase-tagged ELG1. HEK293T ELG1-luciferase reporter, luminescence, 16 h; DNA damage induced by 5-fluorouridine. Potency, µM (doses to about 46.1 µM), for inactives: top-dose activity change, negative = inhibition, most hits filed as inhibitors. 2.3% of 330,000 active. AID 504467, 2011; further: potency means the concentration at half of the fitted maximal effect; on the % scale 0 is the no-effect control and ±100 the full control effect; nearly all actives have a fitted effect of over 55% in size
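5-Fluorouridine DNA damage + compound/DMSO, 2,000 cells/well, 16 h, 37 °C/5% CO2. ONE-Glo, 30 min RT, luminescence. Readout = decrease in reporter signal.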
p53 reactivator: qHTS assay for re-activators of p53 using a Luc reporter; H1299 p53-A138V BP100-luciferase reporter, luminescence, 24 h; Potency, µM (top dose mostly 92.2 µM), without a hit: at the highest dose activity change, positive = activation, actives largely listed as activators; 0.063% of 320,000 active; AID 504706, 2011; further: potency means the concentration at half of the fitted maximal effect; % of control where 0% means no effect; nearly all actives have a fitted effect of over 45% in size
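H1299 (p53-null), stable ts p53-A138V + BP100-Luc; 1000 cells/well, Opti-MEM/10% FBS; cpd 4 pt, 1:5; 24 h, 37 deg C, 5% CO2; detection reagent 10 min RT; luminescence.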
BRCA1 expr up: qHTS Assay to Identify Small Molecule Activators of BRCA1 Expression; MCF7-BRCA1-FFLuc reporter, luminescence, 48 h; response scale: scaled: vehicle 0%, 10 µM genistein 100%; Potency, µM (titrated, usually from 46.1 µM), for inactives: top-dose activation, usual class: activators; 1.1% of 380,000 active; further: potency means the concentration at half of the fitted maximal effect; nearly all actives have a fitted effect of over 80% in size
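MCF7 cells carrying a BRCA1-firefly luciferase reporter (2000 cells/well, phenol-red free MEM) were attached for 2 h at 37 °C, then given compounds for 48 h. Luminescence was read 15 min after luciferase reagent; activity normalized to genistein (10 microM) and DMSO.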
RORg inh: qHTS for inhibitors of ROR gamma transcriptional activity; Drosophila S2 Gal4-RORgamma UAS-luciferase reporter, 20 h; Potency, µM (series often up to 53.6 µM), inactives show at the highest dose activity change, negative = inhibition, usual class: inhibitors; 5.4% of 310,000 active; AID 2551, 2010; further: potency means the concentration at half of the fitted maximal effect; on the % scale 0 is the no-effect control and ±100 the full control effect; nearly all actives have a fitted effect of over 60% in size
Target sequence (P51450 whole entry, looked up, the tested form may be a part): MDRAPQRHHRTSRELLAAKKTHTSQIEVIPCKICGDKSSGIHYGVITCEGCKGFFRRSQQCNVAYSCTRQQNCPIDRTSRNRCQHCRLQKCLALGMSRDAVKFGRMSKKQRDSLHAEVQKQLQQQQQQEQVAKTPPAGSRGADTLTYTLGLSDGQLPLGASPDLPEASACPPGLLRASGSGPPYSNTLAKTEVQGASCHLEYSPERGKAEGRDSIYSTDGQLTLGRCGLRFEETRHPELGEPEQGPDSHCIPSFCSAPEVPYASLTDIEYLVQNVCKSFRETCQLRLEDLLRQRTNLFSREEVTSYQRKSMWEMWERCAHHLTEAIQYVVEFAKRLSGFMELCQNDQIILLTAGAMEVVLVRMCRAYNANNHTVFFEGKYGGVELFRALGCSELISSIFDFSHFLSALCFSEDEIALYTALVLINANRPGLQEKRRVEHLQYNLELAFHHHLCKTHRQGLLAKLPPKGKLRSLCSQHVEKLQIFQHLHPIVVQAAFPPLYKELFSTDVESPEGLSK
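Drosophila Schneider cells stably carrying a metallothionein-driven Gal4 DBD–ROR gamma fusion and a UAS-Photinus luciferase reporter were exposed to compound for 1 hr, then induced with copper sulfate (700 uM final) for 20 hr at ambient temperature before luminescence reading.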
Giardia kill: Small Molecules that selectively kill Giardia lamblia: qHTS. 0.15% of 340,000 active. activity change, % at 7.66 µM, hits read low. Giardia lamblia trophozoite viability. AID 540267, 2011; in the data active means activity change below about -80%; inconclusive means between about -30% and that limit;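 further: parasites exposed to compound for two days anaerobically before the ATP read; on the % scale 0 is the no-effect control and ±100 the full control effect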
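Trophozoites 100 cells/well + cpd; 48 hrs, 37 deg C, anaerobic. ATPLite 1-Step added, 15-30 min RT, luminescence read (ATP-based viability).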
* = called active by the depositor; [ ] = another dose, or the depositor's remark. Shown are actives, neighbours in structure and some others; about 7.6% of the full set was active somewhere. Unless noted, the call rests on the fitted dose curve; in most records, active means well fitted curve in the direction sought with a large enough effect; inconclusive means small, poorly fitted or top-dose-only effect, or another doubt; inactive means no such curve, though single readings can be large; an effect the other way counts as inactive or inconclusive.

For O=C(NC(=S)Nc1ccc(CN2CCOCC2)cc1)c1ccc(-c2ccc(Br)cc2)o1 the results were Gal4-VP16 FLuc -14%, ELG1 DNA repair inconclusive, p53 reactivator 2%, BRCA1 expr up 11%, RORg inh -26% and Giardia kill 10.
For CC(C)=CCc1c(O)ccc(C2COc3c(CC=C(C)C)c(O)cc(O)c3C2=O)c1O (stereo not given) the results were BRCA1 expr up -8% and Giardia kill -2.
Screening Fc1ccc(NC(=S)N2CCOCC2)c(F)c1 returned Gal4-VP16 FLuc -6%, ELG1 DNA repair -1%, p53 reactivator 12%, BRCA1 expr up 1%, RORg inh 0% and Giardia kill -3.
For O=C(COC(=O)/C=C/c1ccc(S(=O)(=O)N2CCOCC2)cc1)Nc1ccc(F)c(F)c1F the results were ELG1 DNA repair 6%, p53 reactivator -7%, BRCA1 expr up 23% and Giardia kill -1.
O=C(Nc1ccc(F)c(Cl)c1)c1cc(C2CCCN(C(=O)C3CC3)C2)on1 (stereo not given) was read as BRCA1 expr up 2.8µM*.
Screening Cc1cccc(N2CCN(S(=O)(=O)c3c(C)[nH]c(C)c3C(=O)N3CCCCC3)CC2)c1C returned Gal4-VP16 FLuc 3%, ELG1 DNA repair -2%, p53 reactivator 4%, BRCA1 expr up -4%, RORg inh 24% and Giardia kill 20.
For CC(=O)NN1C(=O)c2ccc3c4c(ccc(c24)C1=O)C(=O)N(NC(C)=O)C3=O the results were Gal4-VP16 FLuc 11µM*, ELG1 DNA repair inconclusive, p53 reactivator 21%, BRCA1 expr up -63%, RORg inh 11µM* and Giardia kill 1.
`Cc1ccc(-n2ncc(-c3nnc(SCC(=O)NC4CCCC4)o3)c2N)cc1C` gave Gal4-VP16 FLuc -4%, ELG1 DNA repair 12µM*, p53 reactivator 9%, BRCA1 expr up -10%, RORg inh inconclusive and Giardia kill -4.
Screening Cc1cc(Cl)ccc1N=c1ssnc1Cl returned Gal4-VP16 FLuc inconclusive, ELG1 DNA repair 16µM*, p53 reactivator 5%, BRCA1 expr up -35%, RORg inh 11µM* and Giardia kill 3.
For O=C(CO/N=C/c1ccc(Cl)cc1Cl)NNC(=O)c1ccc(Cl)cc1Cl the results were Gal4-VP16 FLuc inconclusive, ELG1 DNA repair 10%, p53 reactivator 1%, BRCA1 expr up -6%, RORg inh 0.089µM* and Giardia kill 17.
`O=C(Nc1ccc(NC(=O)c2sc3ccccc3c2Cl)cc1Cl)c1ccco1` gave Gal4-VP16 FLuc inconclusive, ELG1 DNA repair inconclusive, p53 reactivator -3%, BRCA1 expr up 7.9µM*, RORg inh 10µM* and Giardia kill -20.
`COc1ccc(/C=C2\NC(=S)N(CC3CCCO3)C2=O)c(OC)c1` (stereo not given) gave Gal4-VP16 FLuc inconclusive, ELG1 DNA repair 17%, p53 reactivator 16%, BRCA1 expr up inconclusive, RORg inh 16µM* and Giardia kill 10.
`CCOC(=O)CN1NC2(CCC(C(C)(C)C)CC2)NC1=S` (stereo not given) gave Gal4-VP16 FLuc inconclusive, ELG1 DNA repair 7%, p53 reactivator -3%, BRCA1 expr up -2%, RORg inh 10µM* and Giardia kill 0.
`Cc1ccc(NC(=O)N2CCN(C(=O)c3ccco3)CC2)cc1Cl` gave Gal4-VP16 FLuc 19%, ELG1 DNA repair 0%, p53 reactivator 5%, BRCA1 expr up 8%, RORg inh inconclusive and Giardia kill 21.
Screening CCC(C)NC(=O)CN(c1ccc(OC)cc1)S(=O)(=O)c1ccc(NC(C)=O)cc1 (stereo not given) returned Gal4-VP16 FLuc -3%, ELG1 DNA repair -9%, p53 reactivator -5%, BRCA1 expr up -10%, RORg inh -8% and Giardia kill -19.
`CC1(C)Cc2c(C#N)c(NCCN3CCOCC3)nc(-c3ccccc3)c2CO1` gave Gal4-VP16 FLuc -3%, ELG1 DNA repair 8.2µM*, p53 reactivator -4%, BRCA1 expr up -5%, RORg inh 14% and Giardia kill -3.
For COc1ccccc1/C=N/NC(=O)c1ccc(C)nc1 the results were Gal4-VP16 FLuc -1%, ELG1 DNA repair 8%, p53 reactivator inconclusive, BRCA1 expr up 2%, RORg inh 17% and Giardia kill -11.
Screening CCOc1nc(C)cc(COC)c1C(N)=O returned Gal4-VP16 FLuc -8%, ELG1 DNA repair -5%, p53 reactivator 2%, BRCA1 expr up 0%, RORg inh -11% and Giardia kill 5.
For CC(NC(=O)C12CC3CC(CC(C3)C1)C2)C(=O)N/N=C/C1=C(N2CCOCC2)C(=C\c2cccc([N+](=O)[O-])c2)/CC1 (stereo not given) the results were Gal4-VP16 FLuc 5%, ELG1 DNA repair 6.5µM*, p53 reactivator -5%, BRCA1 expr up -19%, RORg inh -13% and Giardia kill -6.
`O=C(O)c1cccc(NC(=S)NC(=O)c2cncc(Br)c2)c1` gave BRCA1 expr up 52% and Giardia kill 1.
O=C(NC1CCCc2ccccc21)c1cn2ccccc2n1 (stereo not given) was read as Gal4-VP16 FLuc 9%, ELG1 DNA repair inconclusive, p53 reactivator -1%, BRCA1 expr up -1%, RORg inh 34% and Giardia kill 4.
Screening O=C1c2ccccc2CN1c1ccccc1 returned Gal4-VP16 FLuc -15%, ELG1 DNA repair inconclusive, p53 reactivator 8%, BRCA1 expr up 6.3µM*, RORg inh 3% and Giardia kill -5.
`COC(=O)c1cc(OC)c(OC)cc1NC(=O)Nc1ccc(OC)cc1` gave Gal4-VP16 FLuc 1%, ELG1 DNA repair -3%, p53 reactivator -4%, BRCA1 expr up -8%, RORg inh 5% and Giardia kill 14.
